Records with an inconclusive call do not appear. Activity calls are given as the source filed them. Calls follow the shape of the dose curve; as a rule, active = well fitted curve in the direction sought with a large enough effect; inconclusive = small, poorly fitted or top-dose-only effect, or another doubt; inactive = no such curve, though single readings can be large; an effect the other way counts as inactive or inconclusive. Where a SMILES comes first, the peptide text is derived from it. The star is where a group is joined. PhAc = O=C(Cc1ccccc1)*
Columns and labels:
CRL-7250 = normal cell line; assay: Cytotoxic Profiling of Annotated Libraries Using Quantitative High-Throughput Screening (AID 1296008); settings: Five cell lines viability, CellTiter-Glo ATP luminescence, 48-72 h; max response: stronger effect = lower value; also: nearly all actives have a fitted effect of over 60% in size; also: potency is read from the fitted curve at half-maximal effect; as to max response: % is scaled to controls: 0 for no effect and ±100 for the full control effect
How it was run: (§1)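 Cells exposed to compounds for 48 or 72 hr at 37 degrees Celsius. Viability read as ATP-coupled luminescence with CellTiter-Glo after 10 min at room temperature.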

HEK293 = assay: as above; settings: Five cell lines viability, CellTiter-Glo ATP luminescence, 48-72 h; max response: stronger effect = lower value
How it was run: as §1

HaCat [1] = assay: as above; settings: Five cell lines viability, CellTiter-Glo ATP luminescence, 48-72 h; max response: stronger effect = lower value
How it was run: as §1

KB-3-1 = assay: as above; settings: Five cell lines viability, CellTiter-Glo ATP luminescence, 48-72 h; max response: stronger effect = lower value
How it was run: as §1

NIH3T3 = assay: as above; settings: Five cell lines viability, CellTiter-Glo ATP luminescence, 48-72 h; max response: stronger effect = lower value
How it was run: as §1

HACAT [2] = assay: qHTS assay to identify novel small-molecules to repurpose for Merkel cell carcinoma treatment (AID 1296009); settings: MCC and control cell lines, CellTiter-Glo viability, 72 h; at 44.8 µM (top of the series) unless noted; also: nearly all actives have a fitted effect of over 60% in size
How it was run: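 Cells were treated for 72 hr at 37 degree celsius with compounds in 8- or 11-point dose response. Viability was read by CellTiter-Glo luminescence, normalized to no-cell (cytotoxicity) and DMSO controls.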

C33A = assay: Primary qHTS to identify gynecologic anti-cancer compounds using libraries of approved drugs and bioactive compounds (AID 1345084); settings: Gynecologic cancer cell panel viability, ATPlite luminescence, 48 h; series mostly up to 57.5 µM; also: % is scaled to controls: 0 for no effect and ±100 for the full control effect; nearly all actives have a fitted effect of over 55% in size
How it was run: (§2)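 ATP-based viability (ATPlite), 1,000 cells/well, 16 h pre-incubation, 48 h compound at 37 C, 5% CO2, 15 min RT before read.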

CAOV3 = assay: as above; settings: Gynecologic cancer cell panel viability, ATPlite luminescence, 48 h; series mostly up to 57.5 µM
How it was run: as §2

CASKI = assay: as above; settings: Gynecologic cancer cell panel viability, ATPlite luminescence, 48 h; series mostly up to 57.5 µM
How it was run: as §2

Es-2 = assay: as above; settings: Gynecologic cancer cell panel viability, ATPlite luminescence, 48 h; series mostly up to 57.5 µM
How it was run: as §2

HeLa = assay: as above; settings: Gynecologic cancer cell panel viability, ATPlite luminescence, 48 h; series mostly up to 57.5 µM
How it was run: as §2

Hek293T = assay: as above; settings: Gynecologic cancer cell panel viability, ATPlite luminescence, 48 h, control line for the selectivity index; series mostly up to 57.5 µM
How it was run: as §2

JEG-3 = assay: as above; settings: Gynecologic cancer cell panel viability, ATPlite luminescence, 48 h; series mostly up to 57.5 µM
How it was run: as §2

OV90 = assay: as above; settings: Gynecologic cancer cell panel viability, ATPlite luminescence, 48 h; series mostly up to 57.5 µM
How it was run: as §2

PA-1 = assay: as above; settings: Gynecologic cancer cell panel viability, ATPlite luminescence, 48 h; series mostly up to 57.5 µM
How it was run: as §2

CC(=O)OC1CC(C(C)(C)O)OC2CCC3(C)OC4=C(C(=O)C=C5C(C)C(OC(C)=O)C6(C)C(C)OC546)C(O)C3C12C (stereo not given)
inactive: outcome (CRL-7250) | max response (HEK293) -23.5% | outcome (HaCat [1]) | max response (KB-3-1) 5.34% | max response (NIH3T3) 1.94% | outcome (HACAT [2]) inactive [at 17.4 µM] | Potency (C33A) | Potency (CAOV3) | outcome (CASKI) | Potency (Es-2) | Potency (HeLa) | Potency (Hek293T) | Potency (JEG-3) | Potency (OV90) | Potency (PA-1)

CC(=O)NC(Cc1c[nH]c2ccccc(=O)c12)C(=O)O (stereo not given)
inactive: max response (CRL-7250) -6.01% | max response (HEK293) 1.04% | outcome (HaCat [1]) | outcome (KB-3-1) | max response (NIH3T3) 1.4% | outcome (HACAT [2]) | Potency (C33A) | Potency (CAOV3) | outcome (CASKI) | Potency (Es-2) | Potency (HeLa) | Potency (Hek293T) | Potency (JEG-3) | Potency (OV90) | Potency (PA-1)

O=C(OC(C(F)(F)F)C(F)(F)F)N1CCN(Cc2cccc(Oc3ccccc3)c2)CC1
inactive: outcome (CRL-7250) | max response (HEK293) -26.5% | outcome (HaCat [1]) | max response (KB-3-1) -5.42% | max response (NIH3T3) 4.82% | outcome (HACAT [2]) | Potency (C33A) | Potency (CAOV3) | outcome (CASKI) | Potency (Es-2) | Potency (HeLa) | Potency (Hek293T) | Potency (JEG-3) | Potency (OV90) | Potency (PA-1)

Cc1[nH]c2ccccc2c1CC(=O)N[C@@H](Cc1ccccc1)C(=O)N(C)c1ccccc1
inactive: max response (CRL-7250) -9.69% | max response (HEK293) -12.5% | outcome (HaCat [1]) | outcome (KB-3-1) | max response (NIH3T3) -0.277% | outcome (HACAT [2]) | Potency (C33A) | Potency (CAOV3) | outcome (CASKI) | Potency (Es-2) | Potency (HeLa) | Potency (Hek293T) | Potency (JEG-3) | Potency (OV90) | Potency (PA-1)

Oc1ccc2c(-c3c(-c4ccccn4)nn4c3CCC4)ccnc2c1
active: Potency (NIH3T3) 13 µM
inactive: max response (CRL-7250) -1.66% | max response (HEK293) -21.7% | outcome (HaCat [1]) | max response (KB-3-1) -4.91% | outcome (HACAT [2]) | Potency (C33A) | Potency (CAOV3) | outcome (CASKI) | Potency (Es-2) | Potency (HeLa) | Potency (Hek293T) | Potency (JEG-3) | Potency (OV90) | Potency (PA-1)

COC(=O)[C@H](c1ccccc1Cl)N1CCC2SC(=O)C=C2C1 (stereo not given in full)
inactive: max response (CRL-7250) -4.86% | max response (HEK293) -11.7% | outcome (HaCat [1]) | max response (KB-3-1) 7.5% | max response (NIH3T3) -12.1% | outcome (HACAT [2]) | Potency (C33A) | Potency (CAOV3) | outcome (CASKI) | Potency (Es-2) | Potency (HeLa) | Potency (Hek293T) | Potency (JEG-3) | Potency (OV90) | Potency (PA-1)

CC(C)N(CCCNC(=O)Nc1ccc(C(C)(C)C)cc1)C[C@H]1O[C@@H](n2ccc3c(N)ncnc32)[C@H](O)[C@@H]1O
inactive: max response (CRL-7250) 1.45% | max response (HEK293) -23.8% | outcome (HaCat [1]) | max response (KB-3-1) -3.09% | max response (NIH3T3) -13.2% | outcome (HACAT [2]) | Potency (C33A) | Potency (CAOV3) | outcome (CASKI) | Potency (Es-2) | Potency (HeLa) | Potency (Hek293T) | Potency (JEG-3) | Potency (OV90) | Potency (PA-1)

CC(=O)NC(C(=O)OC1CCC(C)(C)C2CC=C3C(=O)OCC3C12C)C(C)C (stereo not given)
inactive: outcome (CRL-7250) | max response (HEK293) -2.64% | outcome (HaCat [1]) | outcome (KB-3-1) | max response (NIH3T3) 4.96% | outcome (HACAT [2]) | Potency (C33A) | Potency (CAOV3) | outcome (CASKI) | Potency (Es-2) | Potency (HeLa) | Potency (Hek293T) | Potency (JEG-3) | Potency (OV90) | Potency (PA-1)

CC(=O)OC(C)C(C)(O)C(=O)O[C@@H]1CC[C@]2(C)CC(=O)C(=C(C)C)C[C@H]2[C@]1(C)OC(C)=O (stereo not given in full)
inactive: max response (CRL-7250) -0.377% | max response (HEK293) 0.4% | outcome (HaCat [1]) | max response (KB-3-1) 6.09% | max response (NIH3T3) -1.04% | outcome (HACAT [2]) inactive [at 17.4 µM] | Potency (C33A) | Potency (CAOV3) | outcome (CASKI) | Potency (Es-2) | Potency (HeLa) | Potency (Hek293T) | Potency (JEG-3) | Potency (OV90) | Potency (PA-1)

O=C(/C=C/c1ccc(O)cc1)OC[C@@]1(O)C=C[C@@H]2C(C(=O)O)=CO[C@@H](O[C@@H]3O[C@H](CO)[C@@H](O)[C@H](O)[C@H]3O)[C@@H]21
inactive: max response (CRL-7250) -3.16% | max response (HEK293) -5.68% | outcome (HaCat [1]) | outcome (KB-3-1) | max response (NIH3T3) 2.82% | outcome (HACAT [2]) inactive [at 17.4 µM] | Potency (C33A) | Potency (CAOV3) | outcome (CASKI) | Potency (Es-2) | Potency (HeLa) | Potency (Hek293T) | Potency (JEG-3) | Potency (OV90) | Potency (PA-1)

CC12CC34CC(O)C5C(CO)(CO)CC(=O)CC5(C)C3CC1C2C4 (stereo not given)
inactive: max response (CRL-7250) -4.91% | max response (HEK293) -0.711% | outcome (HaCat [1]) | max response (KB-3-1) 0.93% | max response (NIH3T3) 2.14% | outcome (HACAT [2]) | Potency (C33A) | Potency (CAOV3) | outcome (CASKI) | Potency (Es-2) | Potency (HeLa) | Potency (Hek293T) | Potency (JEG-3) | Potency (OV90) | Potency (PA-1)

CCOC(=O)CNC(=O)[C@@H]1CCCN1C(=O)Cc1ccccc1 (PhAc-Pro-Gly-OEt)
inactive: max response (CRL-7250) -0.853% | max response (HEK293) 4.73% | outcome (HaCat [1]) | max response (KB-3-1) 5.86% | max response (NIH3T3) -14.5% | outcome (HACAT [2]) | Potency (C33A) | Potency (CAOV3) | outcome (CASKI) | Potency (Es-2) | Potency (HeLa) | Potency (Hek293T) | Potency (JEG-3) | Potency (OV90) | Potency (PA-1)

Reference: PubChem BioAssay (NCATS)
